# LmPK inhibitor: LmPK (Leishmania mexicana) enzyme inhibition. Potency, µM (titrated, usually from 57.5 µM), hits mostly inhibitors. Q27686. AID 1721. purified LmPK, Kinase-Glo ATP luminescence, 1 h. hit rate 0.37% among 290,000
# Target sequence (Q27686 whole entry, looked up): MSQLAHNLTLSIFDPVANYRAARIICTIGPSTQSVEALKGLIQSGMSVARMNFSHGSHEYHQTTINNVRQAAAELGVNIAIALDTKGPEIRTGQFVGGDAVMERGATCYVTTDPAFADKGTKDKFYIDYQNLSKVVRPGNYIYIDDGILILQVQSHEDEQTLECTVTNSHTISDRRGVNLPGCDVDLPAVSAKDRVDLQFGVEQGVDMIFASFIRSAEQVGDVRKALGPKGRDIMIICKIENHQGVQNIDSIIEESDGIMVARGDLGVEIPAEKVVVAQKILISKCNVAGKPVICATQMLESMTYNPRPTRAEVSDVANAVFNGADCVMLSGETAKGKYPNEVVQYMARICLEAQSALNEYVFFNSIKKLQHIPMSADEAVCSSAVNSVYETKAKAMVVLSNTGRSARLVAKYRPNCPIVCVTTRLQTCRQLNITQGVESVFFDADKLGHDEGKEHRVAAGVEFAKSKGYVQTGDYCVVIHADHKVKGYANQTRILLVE
#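 ATP generated from ADP (0.1 mM) and PEP (0.5 mM) by 0.1 nM LmPK over 1 h at room temperature (pH 7.2 imidazole buffer) was detected by coupled luciferase luminescence. Values were normalized to uninhibited and no-enzyme wells.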
# RE007 growth inh: less growth of the S. pombe RE007 Vpr strain; S. pombe RE007 Vpr strain, BacTiter-Glo ATP luminescence, 24 h; Potency, µM (titrated, usually from 92.2 µM), hits mostly inhibitors; hit rate 0.21% among 360,000; active means well fitted falling curve with a large enough effect; inconclusive means small, poorly fitted or top-dose-only effect; inactive means no such curve, though single readings can be large or run the other way; further: nearly all actives have a fitted effect of over 50% in size
#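 Fission yeast RE007 carrying one integrated HIV-1 vpr copy, seeded at OD 0.01 in PMG+AL medium with 23 nL pinned compound. Grown 24 h at 30 degrees; viability read by BacTiter-Glo luminescence after 5 min.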
# Giardia FBPA inh: Giardia lamblia aldolase inhibition; purified Giardia FBPA; Potency, µM (series often up to 59.6 µM), actives largely listed as inhibitors; hit rate 0.71% among 290,000; AID 2451; further: nearly all actives have a fitted effect of over 55% in size
#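 Giardia FBPA (40 nM reagent) was preincubated 10 min at RT with compound (up to 57.5 uM final), then substrate plus GAPDH/TPI/NAD/arsenate coupling system with diaphorase/resazurin was added; resorufin fluorescence (525/598 nm) was read after 20 min.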
# Cycloheximide cs: counter-screen for Shiga toxin inhibitors: cycloheximide protein synthesis inhibition. max response, %. AID 2314. cell reporter, cycloheximide protein synthesis inhibition counterscreen. hit rate 12% among 300,000; in the data active means max response mostly above about 13%, no sharp cut-off; inactive means mostly below about 14%; further: read at 38.3 µM for the half of the compounds with a filed dose
# TbPYK inhibitor: inhibitors of Trypanosoma brucei pyruvate kinase | Q57TT1 | TbPYK enzyme, Kinase-Glo Plus ATP luminescence, 45 min | Potency, µM (series often up to 76.8 µM), hits mostly inhibitors | hit rate 0.12% among 410,000 | AID 624173; further: nearly all actives have a fitted effect of over 50% in size
#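 Enzyme and substrate buffer are dispensed first and compound is pin-transferred. ADP at 130 uM final then starts the reaction, which runs 45 min at room temperature. Detection reagent is added for 10 min before luminescence is imaged.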
# Shiga inhibitor: inhibitors of Shiga toxin in Vero cells; Vero cells, Shiga toxin protein synthesis inhibition reporter; inhibition, % at 38.7 µM; hit rate 9.2% among 290,000; AID 2315; in the data active means inhibition mostly above about 28%, no sharp cut-off; inactive means mostly below about 43%
# Numbers stand for hits; - = inactive; ? = inconclusive; . = no result shown; [ ] = remark or other dose. The sample as a whole holds a higher share of hits than the screen did. Unless noted, the call rests on the fitted dose curve; in most records, active means well fitted curve in the direction sought with a large enough effect; inconclusive means small, poorly fitted or top-dose-only effect, or another doubt; inactive means no such curve, though single readings can be large; an effect the other way counts as inactive or inconclusive.
SMILES,LmPK inhibitor,RE007 growth inh,Giardia FBPA inh,Cycloheximide cs,TbPYK inhibitor,Shiga inhibitor
CN(C)c1ccc(N=c2sc3ccccc3n2C)cc1,-,-,?,54,?,89
CSc1ncccc1C(=O)Nc1ccc2nc(C)sc2c1,-,-,-,19.4,-,49.5
COC(=O)[C@@H](NC(=O)O[C@H]1C(=O)c2cc(OC)ccc2O[C@@H]1c1ccc(OC)c(Br)c1)C(C)C,.,.,-,.,.,.
COc1ccc(Cc2nc(C(=O)Nc3ccccc3)cs2)cc1,-,-,-,39,-,52
c1ccc(CN2CCN(c3cnc4ccccc4n3)CC2)cc1,-,-,-,51.8,-,131.2
c1cnc2c(-c3ccc4nccn4c3)cccc2c1,.,-,.,.,-,.
O=[N+]([O-])c1ccc(N=NN(CCO)CCO)cc1,-,-,-,-,-,-
COc1ccc(C(OCCN2CCC[C@@H](C(=O)O)C2)(c2ccc(OC)cc2)c2ccc(OC)cc2)cc1,.,.,-,.,.,.
COc1cc(/C=N/NC(=S)NC2CC3CC2C2C=CCC32)ccc1O (configuration not stated),-,-,-,33.6,-,-
Cc1cc2nc(C3CCCCC3)c(Cc3cccc(F)c3)n2c(C)c1Br,.,-,.,.,-,.
CCCC(=O)NC(=S)Nc1ccccc1F,-,-,-,15,-,-
CCOC(=O)c1cccc(NC(=O)c2cc3ccccn3n2)c1,.,.,.,.,-,.
CCOC(=O)C1C(=O)N(C)C2(C)CC1c1ccccc1O2 (configuration not stated),-,-,-,-,-,-
CCOC(=O)c1c(C)oc2nc(C)nc(NCC3CCN(Cc4ccc(Cl)cc4)CC3)c12,.,.,.,.,-,.
CCCN(C(=O)CSCc1ccccc1C)c1c(N)n(Cc2ccccc2)c(=O)[nH]c1=O,.,-,.,.,-,.
Cc1[nH]n(-c2ccccc2)c(=O)c1N=Nc1ccc(C#N)cc1,-,-,-,-,-,-
Cc1ccc(C(=O)NCCc2nnc3ccc(SCC(=O)Nc4nnc(C)s4)nn23)cc1,.,-,.,.,-,.
CCCn1c(-c2ccc(F)cc2)nc2c(NCCN(CC)CC)nc(C)nc21,.,.,-,.,.,.
Cc1cc(Cl)ccc1OCC(=O)Nc1ccccc1C(=O)N1CCOCC1,-,-,.,-,-,-
CCC(C)(C(=O)Nc1ccc(OC)cc1)N(C)C(=O)Cn1nnnc1N (configuration not stated),-,-,-,-,-,-
O=C(COc1ccccc1Cl)NC(=S)N1CCc2ccccc21,-,-,.,49.5,-,-
C/C(=N\NC(=O)C1COc2ccccc2O1)c1ccccn1 (configuration not stated),-,?,-,16,-,-
CC(C)[C@@H]1Cc2[nH][nH]c(=O)c2[C@H](C(C)C)O1,.,-,.,.,-,.
O=S(=O)(c1ccc2c(c1)OCCO2)N1CCN(S(=O)(=O)c2cc(F)c(F)cc2F)CC1,.,.,.,-,.,-
O=C(CN1CCN(Cc2ccccc2)CC1)N/N=C/C=C/c1ccccc1[N+](=O)[O-],-,-,-,-,-,-
SMILES,LmPK inhibitor,RE007 growth inh,Giardia FBPA inh,Cycloheximide cs,TbPYK inhibitor,Shiga inhibitor
Cc1ccc(C)c(NC(=O)c2cnc3sc(N4CCOCC4)nn3c2=O)c1,.,.,.,.,-,.
COC(=O)c1cc2c(cc1N)OCCO2,-,-,?,25,-,-
O=C(Nc1ccc(F)cc1F)c1ccco1,-,-,-,-,-,-
C=CCn1cnc2c(oc3ccccc32)c1=O,-,-,-,25,-,-
CCOc1cc(C(=O)Nc2nnc(C)s2)cc(OCC)c1OCC,-,-,-,-,-,-
O=C(Nc1ccccc1Cl)c1ccn[nH]1,-,-,.,20,-,-
CNC(=O)Nc1ccc2nc(C)oc2c1,-,-,-,-,-,-
O=C(O)c1ccc(CN2C[C@@H](CO)O[C@@H](n3cnc4c(NCc5ccco5)ncnc43)C2)cc1,.,-,.,.,-,.
COc1ccc(-c2cc(CCCC(=O)NCc3ccccn3)no2)cc1,-,-,-,34,-,-
CCn1c(NCc2ccccc2Cl)nc2ccccc21,-,-,-,-,-,24.4
Fc1ccc2nc(Nc3nc4c(F)cc(F)cc4s3)sc2c1,-,-,-,-,-,-
CCC(=O)N1CCc2cc(Br)cc(S(=O)(=O)N3CCN(c4cccc(Cl)c4)CC3)c21,.,.,.,.,-,.
CC1=Nc2cc([N+](=O)[O-])ccc2NC(C)(C)C1,-,-,-,62.4,-,114.9
O=C(O)c1cccc(S(=O)(=O)N2CCN(C(c3ccccc3)c3ccccc3)CC2)c1,-,-,-,-,-,-
C/C(=N\Nc1nc(-c2ccccc2O)nc2ccccc12)c1ccccc1,-,-,-,-,-,-
COc1ccc(N2CCN(C(=O)CCc3c(C)nc4cc(-c5cccc(F)c5)nn4c3C)CC2)cc1,.,.,.,.,-,.
O=C(Nc1cccc(-c2nc3ccccc3s2)c1)C1=COCCO1,-,?,-,43.8,-,50.2
Cc1nc(Nc2ccc3c(c2)OCO3)c2oc3ccccc3c2n1,-,-,-,39,-,46
Cc1ccccc1-c1nnc(-c2ccc(Br)cc2)o1,-,-,-,21,-,-
O=C(NCC1CCCO1)c1cccc(S(=O)(=O)Nc2ccc(F)cc2)c1 (configuration not stated),.,-,.,.,-,.
CN(Cc1ccco1)C(=O)c1ccc(CNS(=O)(=O)c2ccc3c(c2)C(C)(C)C(=O)N3C)cc1,-,-,-,-,-,-
CC(=O)c1cccc(OCc2cc(C(=O)NCc3nc(C)c(C)s3)no2)c1,-,-,.,39.8,-,83.0
NC(N)=NN=C(/C=C/c1ccc([N+](=O)[O-])o1)/C=C/c1ccc([N+](=O)[O-])o1,.,.,.,.,-,.
COc1ccc(-c2csc(C)n2)cc1,-,-,-,30.7,-,56.0
O=C1c2ccccc2NC(c2ccc3c(c2)OCCO3)N1c1ccc2c(c1)OCCO2 (configuration not stated),-,-,-,44,-,81
O=C(NCC1CCCO1)c1sc(=S)n2c1[nH]c(=O)c1ccc(C(=O)N3CCCCC3)cc12 (configuration not stated),20µM,-,-,-,?,-
Cn1c(=O)c2cc(NC(=O)NCc3ccc(Cl)cc3Cl)ccc2n1Cc1ccccc1,.,-[18.4 µM],.,.,-,.
O=C(Nc1ccccc1)Nc1ccccn1,-,-,-,33,-,60
Cc1occc1C(=O)NNC(=O)c1ccccc1Br,-,-,-,-,-,28

# From PubChem
